Laboratory results: PubChem BioAssay (NCI)
Compounds without any hit were thinned out: in the full panel of roughly 79,000, 15% have a hit. Calls of active or inactive are those of the source. No stated cut-off is given here; in the data, active means growth inhibition above about 70%; inactive means the rest.

What was measured:
[1] = NCI Yeast Anticancer Drug Screen. Data for the mec2-1 strain (AID 157); conditions: S. cerevisiae mec2-1 strain, hits give high values
How it was run: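 Yeast mec2-1 mutant treated with compound. Readout: growth inhibition vs vehicle controls.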

[2] = NCI Yeast Anticancer Drug Screen. Data for the rad14 strain (AID 159);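 further: 0% = growth of vehicle-treated control cultures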; conditions: S. cerevisiae rad14 strain growth inhibition, hits give high values
How it was run: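 DNA repair-defective yeast, compound-exposed; % growth inhibition derived by comparison with vehicle-treated controls.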

[3] = NCI Yeast Anticancer Drug Screen. Data for the sgs1 mgt1 strain (AID 161);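 further: 0% = growth of cultures given vehicle only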; conditions: S. cerevisiae sgs1 mgt1 strain, hits give high values
How it was run: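 Mutant yeast exposed to compound; growth scored against vehicle-only wells.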

[4] = NCI Yeast Anticancer Drug Screen. Data for the CLN2oe strain (AID 163);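 further: 0% = growth of vehicle-only control cultures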; conditions: S. cerevisiae CLN2oe strain, hits give high values
How it was run: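 Read-out: yeast growth inhibition, expressed relative to vehicle-only controls. The strain bears an engineered cell-cycle alteration.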

[5] = NCI Yeast Anticancer Drug Screen. Data for the cln2 rad14 strain (AID 165);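 further: 0% = growth equal to vehicle treated cultures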; conditions: S. cerevisiae cln2 rad14 strain, hits give high values
How it was run: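 cln2 rad14 yeast strain; compound exposure; growth inhibition read vs vehicle controls.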

[6] = NCI Yeast Anticancer Drug Screen. Data for the bub3 strain (AID 167); conditions: S. cerevisiae bub3 mutant strain, hits give high values
How it was run: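 In this screen, a yeast mutant lacking normal mitotic checkpoint function is challenged with compound. Relative growth versus vehicle gives the inhibition value.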

[7] = NCI Yeast Anticancer Drug Screen. Data for the wt2 strain (AID 169);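 further: 0% = growth of vehicle-treated yeast cultures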; conditions: S. cerevisiae wt2 strain growth inhibition, hits give high values
How it was run: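 Read-out: growth inhibition versus vehicle-treated control cultures after compound exposure of the yeast strain.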

[8] = NCI Yeast Anticancer Drug Screen. Data for the mlh1 strain (AID 171);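 further: 0% = growth of vehicle-treated control cultures of the same strain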; conditions: S. cerevisiae mlh1 strain growth inhibition, hits give high values
How it was run: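 Read-out: growth inhibition versus vehicle controls. Strain: engineered yeast with a defined DNA repair or cell cycle defect, compound-treated.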

[9] = NCI Yeast Anticancer Drug Screen. Data for the sgs1 strain (AID 173);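 further: 0% = growth of vehicle-only control cultures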; conditions: S. cerevisiae sgs1 mutant, hits give high values
How it was run: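 Read-out: yeast growth inhibition relative to vehicle controls, following compound exposure of a strain with a defined DNA repair/cell cycle alteration.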

[10] = NCI Yeast Anticancer Drug Screen. Data for the mlh1 rad18 strain (AID 175); conditions: S. cerevisiae mlh1 rad18 strain growth inhibition, hits give high values
How it was run: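 Yeast w/ defined DNA-repair lesions; compound exposure; growth vs vehicle controls → % inhibition.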

[11] = NCI Yeast Anticancer Drug Screen. Data for the rad18 strain (AID 177); conditions: S. cerevisiae rad18 mutant growth inhibition, hits give high values
How it was run: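 Readout: growth inhibition vs vehicle controls. Cells: genetically altered yeast strain, DNA repair defect.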

[12] = NCI Yeast Anticancer Drug Screen. Data for the rad52 strain (AID 147);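 further: 0% = growth of vehicle-treated control cultures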; conditions: S. cerevisiae rad52 mutant growth inhibition, hits give high values
How it was run: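 Read-out: growth inhibition versus vehicle-treated controls. Cells were a DNA repair-deficient yeast strain treated with compounds.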

[13] = NCI Yeast Anticancer Drug Screen. Data for the wt1 strain (AID 149);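 further: 0% = growth of vehicle-treated wt1 cultures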; conditions: S. cerevisiae wt1 strain (SPY 50644) growth inhibition, hits give high values
How it was run: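 wt1 strain grown with compound or vehicle; inhibition taken from the growth difference.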

[14] = NCI Yeast Anticancer Drug Screen. Data for the rad50EPP+ strain (AID 151);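 further: 0% = growth of vehicle-treated control cultures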; conditions: S. cerevisiae rad50 mutant strain, hits give high values
How it was run: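 Growth inhibition read against vehicle controls in rad50EPP+ yeast, a strain altered in DNA damage repair, after compound exposure.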

[15] = NCI Yeast Anticancer Drug Screen. Data for the mgt1 strain (AID 153); conditions: S. cerevisiae mgt1 mutant growth inhibition, hits give high values
How it was run: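 mgt1 yeast grown with test compound; read-out is growth inhibition versus vehicle-treated cultures.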

[16] = NCI Yeast Anticancer Drug Screen. Data for the rad50 strain (AID 155);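 further: 0% = growth of vehicle-only cultures of the same strain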; conditions: S. cerevisiae rad50 strain growth inhibition, hits give high values
How it was run: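 DNA repair mutant yeast, compound exposure, growth read-out; inhibition is taken relative to vehicle.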

[17] = at 5.0 µM (retest, dose inferred, filed as 0.5)
[18] = at 50.0 µM (retest, dose inferred, filed as 5.0)

Measured: growth inhibition

c1ccc(-c2ccnc3c2ccc2c(-c4ccccc4)ccnc23)cc1
inactive: [1]; [17] -31% | [1]; at 11.0 µM 53% | [2]; at 1.2 µM -6% | [2]; at 3.7 µM -17% | [2]; at 11.0 µM 54% | [3]; [17] 23% | [4]; at 1.2 µM -8% | [4]; at 3.7 µM -20% | [4]; at 11.0 µM 50% | [5]; [17] 48% | [6]; at 1.2 µM 24% | [6]; at 3.7 µM 27% | [6]; [17] 11% | [6]; at 11.0 µM 60% | [7]; at 1.2 µM 0% | [7]; at 3.7 µM -3% | [7]; at 11.0 µM 11% | [8]; at 1.2 µM -7% | [8]; at 3.7 µM -8% | [8]; at 11.0 µM 46% | [9]; at 1.2 µM 12% | [9]; at 3.7 µM 11% | [9]; at 11.0 µM 62% | [10]; [17] -32% | [11]; at 1.2 µM 9% | [11]; at 3.7 µM 12% | [11]; at 11.0 µM 49%
active: [1]; at 33.0 µM 99% | [1]; [18] 98% | [1]; at 50.0 µM 92.8% | [1]; at 100.0 µM 96% | [2]; at 33.0 µM 98% | [2]; at 100.0 µM 97% | [3]; [18] 97% | [3]; at 50.0 µM 92.1% | [4]; at 33.0 µM 98% | [4]; at 100.0 µM 98% | [5]; [18] 96% | [5]; at 50.0 µM 92% | [6]; at 33.0 µM 98% | [6]; [18] 96% | [6]; at 50.0 µM 90.3% | [6]; at 100.0 µM 97% | [7]; at 33.0 µM 98% | [7]; at 100.0 µM 97% | [8]; at 33.0 µM 98% | [8]; at 100.0 µM 98% | [9]; at 33.0 µM 98% | [9]; at 100.0 µM 96% | [10]; [18] 97% | [10]; at 50.0 µM 90.3% | [11]; at 33.0 µM 98% | [11]; at 100.0 µM 97%

O=C(NC(Nc1ccc(F)c(Cl)c1)(C(F)(F)F)C(F)(F)F)C(C(F)(F)F)C(F)(F)F
inactive: [12]; at 1.2 µM -2% | [12]; at 3.7 µM 12% | [13]; at 1.2 µM 8% | [13]; at 3.7 µM 7% | [13]; at 11.0 µM 48% | [14]; at 1.2 µM -7% | [14]; at 3.7 µM -13% | [14]; at 11.0 µM -25% | [14]; at 33.0 µM -16% | [14]; at 100.0 µM 2% | [15]; at 1.2 µM 26% | [15]; at 3.7 µM 25% | [15]; at 11.0 µM 54% | [16]; at 1.2 µM 8% | [16]; at 3.7 µM 17% | [16]; [17] 28% | [16]; at 11.0 µM 44% | [16]; at 50.0 µM 24.6% | [1]; at 1.2 µM 8% | [1]; at 3.7 µM 23% | [1]; [17] 3% | [1]; at 50.0 µM 27.6% | [2]; at 1.2 µM 9% | [2]; at 3.7 µM 19% | [2]; at 11.0 µM 26% | [3]; [17] 17% | [3]; at 50.0 µM 36% | [4]; at 1.2 µM 9% | [4]; at 3.7 µM 32% | [5]; [17] 43% | [6]; at 1.2 µM 5% | [6]; at 3.7 µM 15% | [6]; [17] 20% | [7]; at 1.2 µM 1% | [7]; at 3.7 µM 34% | [8]; at 1.2 µM 26% | [8]; at 3.7 µM 25% | [8]; at 11.0 µM 54% | [9]; at 1.2 µM 8% | [9]; at 3.7 µM 14% | [9]; at 11.0 µM 42% | [11]; at 1.2 µM 22% | [11]; at 3.7 µM 14% | [11]; at 11.0 µM 40%
active: [12]; at 11.0 µM 70% | [12]; at 33.0 µM 93% | [12]; at 100.0 µM 97% | [13]; at 33.0 µM 96% | [13]; at 100.0 µM 98% | [15]; at 33.0 µM 94% | [15]; at 100.0 µM 98% | [16]; at 33.0 µM 91% | [16]; [18] 96% | [16]; at 100.0 µM 96% | [1]; at 11.0 µM 74% | [1]; at 33.0 µM 97% | [1]; [18] 92% | [1]; at 100.0 µM 98% | [2]; at 33.0 µM 85% | [2]; at 100.0 µM 94% | [3]; [18] 72% | [4]; at 11.0 µM 92% | [4]; at 33.0 µM 97% | [4]; at 100.0 µM 97% | [5]; [18] 98% | [5]; at 50.0 µM 88% | [6]; at 11.0 µM 80% | [6]; at 33.0 µM 95% | [6]; [18] 95% | [6]; at 50.0 µM 75% | [6]; at 100.0 µM 97% | [7]; at 11.0 µM 86% | [7]; at 33.0 µM 99% | [7]; at 100.0 µM 99% | [8]; at 33.0 µM 94% | [8]; at 100.0 µM 98% | [9]; at 33.0 µM 93% | [9]; at 100.0 µM 96% | [11]; at 33.0 µM 83% | [11]; at 100.0 µM 92%

O=C1C2C(C(=O)N1c1ccc(OCc3ccccc3)cc1)C1c3ccccc3C2C2CCCCN21 (stereo unspecified)
inactive: [12]; at 1.2 µM -3% | [12]; at 3.7 µM 1% | [12]; at 11.0 µM 3% | [12]; at 33.0 µM 12% | [13]; at 1.2 µM -6% | [13]; at 3.7 µM -7% | [13]; at 11.0 µM -10% | [13]; at 33.0 µM -10% | [14]; at 1.2 µM -1% | [14]; at 3.7 µM 4% | [14]; at 11.0 µM 0% | [14]; at 33.0 µM 1% | [14]; at 100.0 µM 6% | [15]; at 1.2 µM 4% | [15]; at 3.7 µM 4% | [15]; at 11.0 µM -11% | [15]; at 33.0 µM 2% | [16]; at 1.2 µM 3% | [16]; at 3.7 µM 11% | [16]; [17] 3% | [16]; at 11.0 µM 13% | [16]; at 33.0 µM 41% | [16]; [18] 50% | [1]; at 1.2 µM -7% | [1]; at 3.7 µM -6% | [1]; [17] -5% | [1]; at 11.0 µM -6% | [1]; at 33.0 µM 2% | [1]; [18] 19% | [1]; at 50.0 µM -8.75% | [2]; at 1.2 µM -2% | [2]; at 3.7 µM 3% | [2]; at 11.0 µM 4% | [2]; at 33.0 µM 35% | [3]; [17] 1% | [3]; [18] 61% | [4]; at 1.2 µM -5% | [4]; at 3.7 µM -10% | [4]; at 11.0 µM -12% | [4]; at 33.0 µM -12% | [4]; at 100.0 µM 56% | [5]; [17] -14% | [5]; [18] -15% | [5]; at 50.0 µM 4.85% | [6]; at 1.2 µM -4% | [6]; at 3.7 µM -8% | [6]; [17] -5% | [6]; at 11.0 µM -1% | [6]; at 33.0 µM 23% | [6]; [18] 47% | [7]; at 1.2 µM -3% | [7]; at 3.7 µM -4% | [7]; at 11.0 µM -6% | [7]; at 33.0 µM 18% | [8]; at 1.2 µM 1% | [8]; at 3.7 µM 4% | [8]; at 11.0 µM 0% | [8]; at 33.0 µM 28% | [9]; at 1.2 µM -2% | [9]; at 3.7 µM -1% | [9]; at 11.0 µM -2% | [9]; at 33.0 µM 19% | [10]; [17] -6% | [10]; [18] 69% | [11]; at 1.2 µM -3% | [11]; at 3.7 µM 12% | [11]; at 11.0 µM 8% | [11]; at 33.0 µM 24%
active: [12]; at 100.0 µM 79% | [13]; at 100.0 µM 75% | [15]; at 100.0 µM 95% | [16]; at 50.0 µM 80.8% | [16]; at 100.0 µM 94% | [1]; at 100.0 µM 93% | [2]; at 100.0 µM 97% | [3]; at 50.0 µM 90.7% | [6]; at 50.0 µM 83.3% | [6]; at 100.0 µM 88% | [7]; at 100.0 µM 94% | [8]; at 100.0 µM 95% | [9]; at 100.0 µM 94% | [10]; at 50.0 µM 90.9% | [11]; at 100.0 µM 81%
